# Results: PubChem BioAssay (NCI)
# “And” between values parts separate entries of the source, which are not always exact repeats. Equal values may be shown once. The panel holds about 79,000 compounds, 15% with a hit somewhere; the sample as a whole holds those more often. More than one record can exist for a structure, and the calls need not agree. The source made the active and inactive calls. No stated cut-off is given here; in the data, active means growth inhibition above about 70%; inactive means the rest.
# Key:
# [1] = NCI Yeast Anticancer Drug Screen. Data for the rad52 strain (AID 147);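 further: 0% = growth of vehicle-treated control cultures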; conditions: S. cerevisiae rad52 mutant growth inhibition, stronger effect = higher value
# How it was run: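 Yeast strain carrying a DNA damage repair alteration was exposed to test compounds. Growth inhibition was measured relative to vehicle-treated controls.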
# [2] = NCI Yeast Anticancer Drug Screen. Data for the wt1 strain (AID 149);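 further: 0% = growth of vehicle-treated wt1 cultures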; conditions: S. cerevisiae wt1 strain (SPY 50644) growth inhibition, stronger effect = higher value
# How it was run: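 Using yeast strain wt1, compound-induced growth inhibition was determined against vehicle-treated cultures.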
# [3] = NCI Yeast Anticancer Drug Screen. Data for the rad50EPP+ strain (AID 151);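 further: 0% = growth of vehicle-treated control cultures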; conditions: S. cerevisiae rad50 mutant strain, stronger effect = higher value
# How it was run: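 Yeast strain carrying rad50 alteration (rad50EPP+) exposed to compounds; growth inhibition measured relative to vehicle-treated controls.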
# [4] = NCI Yeast Anticancer Drug Screen. Data for the mgt1 strain (AID 153); conditions: S. cerevisiae mgt1 mutant growth inhibition, stronger effect = higher value
# How it was run: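 Yeast mgt1 strain (DNA repair/cell-cycle alteration panel) exposed to compounds; growth inhibition measured relative to vehicle-treated controls.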
# [5] = NCI Yeast Anticancer Drug Screen. Data for the rad50 strain (AID 155);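 further: 0% = growth of vehicle-only cultures of the same strain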; conditions: S. cerevisiae rad50 strain growth inhibition, stronger effect = higher value
# How it was run: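 Relative growth inhibition (compound vs vehicle) was measured in yeast with a defined repair-gene alteration.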
# [6] = NCI Yeast Anticancer Drug Screen. Data for the mec2-1 strain (AID 157); conditions: S. cerevisiae mec2-1 strain, stronger effect = higher value
# How it was run: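 mec2-1 yeast strain, carrying an alteration in DNA damage repair or cell cycle control, was exposed to compounds; growth inhibition was measured relative to vehicle-treated controls.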
# [7] = NCI Yeast Anticancer Drug Screen. Data for the rad14 strain (AID 159);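 further: 0% = growth of vehicle-treated control cultures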; conditions: S. cerevisiae rad14 strain growth inhibition, stronger effect = higher value
# How it was run: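 Screen for anticancer potential: a yeast strain altered in DNA damage repair is grown with compound, and reduced growth is quantified against vehicle controls.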
# [8] = NCI Yeast Anticancer Drug Screen. Data for the sgs1 mgt1 strain (AID 161);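 further: 0% = growth of cultures given vehicle only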; conditions: S. cerevisiae sgs1 mgt1 strain, stronger effect = higher value
# How it was run: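 Growth of a repair-deficient yeast mutant was monitored after compound treatment and expressed as inhibition relative to vehicle-treated cultures.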
# [9] = NCI Yeast Anticancer Drug Screen. Data for the CLN2oe strain (AID 163);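 further: 0% = growth of vehicle-only control cultures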; conditions: S. cerevisiae CLN2oe strain, stronger effect = higher value
# How it was run: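 Yeast cells carrying a defined cell-cycle control alteration were exposed to test compounds. Growth inhibition was scored against vehicle-treated control cultures.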
# [10] = NCI Yeast Anticancer Drug Screen. Data for the cln2 rad14 strain (AID 165);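 further: 0% = growth equal to vehicle treated cultures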; conditions: S. cerevisiae cln2 rad14 strain, at 50.0 µM, stronger effect = higher value
# How it was run: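 Yeast carrying cln2 and rad14 alterations (cell cycle control and DNA damage repair) were exposed to compounds. Growth inhibition was measured against vehicle-treated controls.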
# [11] = NCI Yeast Anticancer Drug Screen. Data for the bub3 strain (AID 167); conditions: S. cerevisiae bub3 mutant strain, stronger effect = higher value
# How it was run: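 Screening used yeast with an engineered genetic alteration affecting cell cycle control. Compound-exposed cultures were compared with vehicle cultures, and reduced growth was taken as inhibition.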
# [12] = NCI Yeast Anticancer Drug Screen. Data for the wt2 strain (AID 169);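 further: 0% = growth of vehicle-treated yeast cultures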; conditions: S. cerevisiae wt2 strain growth inhibition, stronger effect = higher value
# How it was run: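 Yeast cells were exposed to test compounds, and growth inhibition was measured relative to vehicle-treated controls.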
# [13] = NCI Yeast Anticancer Drug Screen. Data for the mlh1 strain (AID 171);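 further: 0% = growth of vehicle-treated control cultures of the same strain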; conditions: S. cerevisiae mlh1 strain growth inhibition, stronger effect = higher value
# How it was run: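 Yeast carrying a defined genetic alteration in DNA damage repair or cell cycle control were exposed to test compounds. Growth inhibition was measured relative to vehicle-treated controls.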
# [14] = NCI Yeast Anticancer Drug Screen. Data for the sgs1 strain (AID 173);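 further: 0% = growth of vehicle-only control cultures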; conditions: S. cerevisiae sgs1 mutant, stronger effect = higher value
# How it was run: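 Yeast mutant strains carrying defined defects in DNA damage repair or cell cycle control were exposed to test compounds. Growth inhibition was scored against vehicle-treated controls.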
# [15] = NCI Yeast Anticancer Drug Screen. Data for the mlh1 rad18 strain (AID 175); conditions: S. cerevisiae mlh1 rad18 strain growth inhibition, stronger effect = higher value
# How it was run: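 Growth inhibition of the yeast strain was measured after compound exposure and expressed relative to vehicle-treated controls. The strain carries defined defects in DNA damage repair.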
# [16] = NCI Yeast Anticancer Drug Screen. Data for the rad18 strain (AID 177); conditions: S. cerevisiae rad18 mutant growth inhibition, stronger effect = higher value
# How it was run: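 Yeast carrying a defined DNA damage repair alteration were exposed to compounds. Growth inhibition was expressed relative to vehicle-treated controls.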
# [17] = at 5.0 µM (retest, dose inferred, filed as 0.5)
# [18] = at 50.0 µM (retest, dose inferred, filed as 5.0)
smiles,measurement,setting,value
Oc1cccc2cccnc12,growth inhibition,[1]; at 1.2 µM,20% (inactive)
same,growth inhibition,[1]; at 3.7 µM,91% (active)
same,growth inhibition,[1]; at 11.0 µM,93% (active)
same,growth inhibition,[1]; at 33.0 µM,94% (active)
same,growth inhibition,[1]; at 100.0 µM,96% (active)
same,growth inhibition,[2]; at 1.2 µM,27% (inactive)
same,growth inhibition,[2]; at 3.7 µM,95% (active)
same,growth inhibition,[2]; at 11.0 µM,99% (active)
same,growth inhibition,[2]; at 33.0 µM,99% (active)
same,growth inhibition,[2]; at 100.0 µM,98% (active)
same,growth inhibition,[3]; at 1.2 µM,-11% (inactive)
same,growth inhibition,[3]; at 3.7 µM,93% (active)
same,growth inhibition,[3]; at 11.0 µM,94% (active)
same,growth inhibition,[3]; at 33.0 µM,94% (active)
same,growth inhibition,[3]; at 100.0 µM,95% (active)
same,growth inhibition,[4]; at 1.2 µM,4% (inactive)
same,growth inhibition,[4]; at 3.7 µM,91% (active)
same,growth inhibition,[4]; at 11.0 µM,96% (active)
same,growth inhibition,[4]; at 33.0 µM,98% (active)
same,growth inhibition,[4]; at 100.0 µM,97% (active)
same,growth inhibition,[5]; at 1.2 µM,18% (inactive)
same,growth inhibition,[5]; at 3.7 µM,85% (active)
same,growth inhibition,[5]; [17],78% (active) and 97% (active) and 96% (active)
same,growth inhibition,[5]; at 11.0 µM,97% (active)
same,growth inhibition,[5]; at 33.0 µM,97% (active)
same,growth inhibition,[5]; [18],99% (active)
same,growth inhibition,[5]; at 50.0 µM,99.1% (active) [middle of 4 runs]
same,growth inhibition,[5]; at 100.0 µM,96% (active)
same,growth inhibition,[6]; at 1.2 µM,6% (inactive)
same,growth inhibition,[6]; at 3.7 µM,85% (active)
same,growth inhibition,[6]; at 11.0 µM,97% (active)
same,growth inhibition,[6]; at 33.0 µM,99% (active)
same,growth inhibition,[6]; [18],99% (active) and 100% (active)
same,growth inhibition,[6]; at 50.0 µM,99.1% (active) [middle of 4 runs]
same,growth inhibition,[6]; at 100.0 µM,98% (active)
same,growth inhibition,[7]; at 1.2 µM,22% (inactive)
same,growth inhibition,[7]; at 3.7 µM,85% (active)
same,growth inhibition,[7]; at 11.0 µM,98% (active)
same,growth inhibition,[7]; at 33.0 µM,98% (active)
same,growth inhibition,[7]; at 100.0 µM,98% (active)
same,growth inhibition,[8]; [18],-41% (inactive) and 100% (active) and 99% (active)
same,growth inhibition,[8]; at 50.0 µM,95.5% (active) [middle of 5 runs]
same,growth inhibition,[9]; at 1.2 µM,-19% (inactive)
same,growth inhibition,[9]; at 3.7 µM,86% (active)
same,growth inhibition,[9]; at 11.0 µM,84% (active)
same,growth inhibition,[9]; at 33.0 µM,94% (active)
same,growth inhibition,[9]; at 100.0 µM,92% (active)
same,growth inhibition,[10],95.5% (active) [middle of 5 runs]
same,growth inhibition,[11]; at 1.2 µM,-2% (inactive)
same,growth inhibition,[11]; at 3.7 µM,63% (inactive)
same,growth inhibition,[11]; at 11.0 µM,97% (active)
same,growth inhibition,[11]; at 33.0 µM,98% (active)
same,growth inhibition,[11]; [18],-8% (inactive) and 100% (active) and 99% (active)
same,growth inhibition,[11]; at 50.0 µM,98.7% (active) [middle of 5 runs]
same,growth inhibition,[11]; at 100.0 µM,98% (active)
same,growth inhibition,[12]; at 1.2 µM,17% (inactive)
same,growth inhibition,[12]; at 3.7 µM,84% (active)
same,growth inhibition,[12]; at 11.0 µM,90% (active)
same,growth inhibition,[12]; at 33.0 µM,95% (active)
same,growth inhibition,[12]; at 100.0 µM,98% (active)
same,growth inhibition,[13]; at 1.2 µM,1% (inactive)
same,growth inhibition,[13]; at 3.7 µM,74% (active)
same,growth inhibition,[13]; at 11.0 µM,97% (active)
same,growth inhibition,[13]; at 33.0 µM,98% (active)
same,growth inhibition,[13]; at 100.0 µM,98% (active)
same,growth inhibition,[14]; at 1.2 µM,47% (inactive)
same,growth inhibition,[14]; at 3.7 µM,94% (active)
same,growth inhibition,[14]; at 11.0 µM,97% (active)
same,growth inhibition,[14]; at 33.0 µM,98% (active)
same,growth inhibition,[14]; at 100.0 µM,97% (active)
same,growth inhibition,[15]; [17],75% (active) [middle of 5 runs]
same,growth inhibition,[15]; [18],99% (active) and 96% (active)
same,growth inhibition,[15]; at 50.0 µM,98.2% (active) [middle of 4 runs]
same,growth inhibition,[16]; at 1.2 µM,30% (inactive)
same,growth inhibition,[16]; at 3.7 µM,95% (active)
same,growth inhibition,[16]; at 11.0 µM,97% (active)
same,growth inhibition,[16]; at 33.0 µM,97% (active)
same,growth inhibition,[16]; at 100.0 µM,97% (active)
